Experimental findings from PubChem BioAssay (NCATS) are described below.

“And” between values parts separate entries of the source, which are not always exact repeats. Equal entries are not always repeated. Results filed as inconclusive are left out. The source made the active and inactive calls. Calls follow the shape of the dose curve; as a rule, active = well fitted curve in the direction sought with a large enough effect; inconclusive = small, poorly fitted or top-dose-only effect, or another doubt; inactive = no such curve, though single readings can be large or run the other way. *1 amine or outer side, *2 acyl side, *3 side chain or, on linkers, in order; H or OH if unused. Where a SMILES comes first, the peptide text is derived from it. Bridges are numbered along the chain shown (N, C = ends). [ ]: non-standard residue; d: D form. The star is where a group is joined. X5 = NC1=N[C@@H]([C@H](N[*:1])C(=O)[*:2])C[C@H](O)N1; ΔAla(Z-3-ureido) = NC(=O)N/C=C(\N)C(=O)O; β3hOrn = NCCC[C@H](N)CC(=O)*; Dap = NC[C@H](N)C(=O)O
% is scaled to controls: 0 for no effect and ±100 for the full control effect.

A short description of this assay: qHTS Assay for Identifying Gametocytocidal Compounds (AID 743244).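 Also: actives lower the fluorescent signal which means gametocytes are killed.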 Particulars: P. falciparum 3D7 stage III-V gametocytes, alamarBlue, 72 h; max response: stronger effect = lower value. The text has this: Malaria cases and deaths have dropped 50% in 29 countries since 2000 due to the combined effects of long-lasting insecticidal bednets, indoor residual spraying, and artemisinin-based combination therapies (ACTs). This success has raised hopes for malaria eradication and consequently stimulated interest in developing new reagents that block gametocyte transmission such as novel and safe gametocytocidal drugs. However, previous drug development efforts have focused primarily on the asexual parasites that cause symptoms, but not malaria transmission. Consequently, patients can remain infectious for weeks after the clearance of asexual parasites and clinical symptoms. To be transmitted from person to person via a mosquito, the parasites must switch from asexual to sexual development and produce male and female gametocytes. Malaria gametocytes consist of five stages (I, II, III, IV and V). The late stage gametocytes (III, IV and V) are difficult to be cultured in vitro and the long lifespan of mature gametocytes allows them being transmitted from host to mosquitoes unless they are completely eliminated by gametocytocidal agents. To identify gametocytocidal compounds which are capable of killing late stage P. falciparum gametocytes, a high throughput gametocyte viability assay was employed. This assay uses oxidoreduction indicator, alamarBlue, as a general measure of metabolic activity of gametocytes. Within live cells, the nonfluorescent resazurin is reduced to resorufin, a bright red fluorescence dye. Fluorescence decreases upon treatment of gametocytocidal compounds. P. falciparum gametocyte (3D7 strain) was used in this study.
The 1536-well gametocycidal viability assay was based on the previous method of Tanaka et al. Stage III-V gametocytes were tested against three compound libraries, including 4265 compounds from NCGC pharmaceutical collection, 400 from Malaria Box library, and 550 from an internal collection of kinase inhibitors. Briefly, 2.5 ul/well incomplete medium was dispensed into each well of 1,536-well plates using the Multidrop Combi followed by 23 nl compound transferring using the NX-TR Pintool (WAKO Scientific Solutions, San Diego, CA). Then, 2.5 ul/well of gametocytes was dispensed with a seeding density of 20,000 cells/well using the Multidrop Combi. The assay plates were incubated for 72 h at 37C with 5% CO2. After addition of 5 ul/well of 2X AlamarBlue dye (Life Technologies, cat. no. DAL1100), the plates were incubated for 24 h at 37C with 5% CO2 and then were read in a fluorescence detection mode (Ex = 525 nm, Em = 598 nm) on a ViewLux plate reader (PerkinElmer).
Regarding `O=C1c2ccccc2C(=O)C1c1ccc(Cl)cc1`, the max response is 13.7% (inactive). For `CCC(C)[C@@H](N)C(=O)O` (stereo not given in full) the value was -1.27% (inactive). The result for `CO/N=C(/C(=O)N[C@@H]1C(=O)N2C(C(=O)O)=C(COC(N)=O)CS[C@H]12)c1ccco1` reads -11% (inactive) and 13.4% (inactive); that for `Nc1ncnc2c1ncn2CCOCP(=O)(O)O`, -0.768% (inactive).

Turning to `CC(C)(C)NCC(O)c1ccc(O)c(CO)n1` (stereo not given), the max response was 6.55% (inactive). For `O=C1CC[C@@H](C(=O)N[C@H]2C[C@@H]2c2ccccc2)N1` the value was -4.02% (inactive); for `NCCC[C@H](N)CC(=O)N[C@H]1CNC(=O)[C@H]([C@H]2C[C@H](O)NC(N)=N2)NC(=O)/C(=C/NC(N)=O)NC(=O)[C@H](CO)NC(=O)[C@H](CO)NC1=O` (β3hOrn-[Dap]SS[ΔAla(Z-3-ureido)][X5]; lactam 1-C), 13.7% (inactive).

As for `O=C(CO)[C@@H](O)[C@H](O)[C@@H](O)C(=O)O`, the max response is 23.9% (inactive). For `O=C(NNCS(=O)(=O)O)c1ccncc1` the value was -7.51% (inactive); for `COc1ccc(-c2noc(CC(=O)O)c2-c2ccc(OC)cc2)cc1`, 49.9% (inactive); for `CC(=O)[C@@]1(O)CC[C@H]2[C@@H]3C=C(Cl)C4=CC(=O)[C@@H]5C[C@@H]5[C@]4(C)[C@H]3CC[C@@]21C`, 3.29% (inactive). For `CC/C=C\C/C=C\C/C=C\C/C=C\C/C=C\C/C=C\CCC(=O)O` the value was -1.97% (inactive); for `CC1(C)[C@@H]2CC[C@@]1(C)[C@H](OC(=O)CSC#N)C2`, -3.31% (inactive). Regarding `O=C(O)c1ccc(NC2OC[C@@H](O)[C@H](O)[C@H]2O)cc1` (stereo not given in full), the max response is -2.1% (inactive). For `CC(C)[C@@H]1CC[C@@H](C)C[C@H]1OC(=O)c1ccccc1O` the value was 9.93% (inactive). For `Nc1ccc(N=Nc2ccccc2)c(N)n1` the value was -8.48% (inactive); for `O=C(O)Cc1cc(I)c(Oc2ccc(O)c(I)c2)c(I)c1`, 10.9% (inactive); for `CC(=C\c1ccccc1)/C=C1/SC(=S)N(CC(=O)O)C1=O`, 8.93% (inactive).

For `COC(=O)C(CN)c1c[nH]c2ccc(OC)cc12` (stereo not given), the max response is -6.34% (inactive). Regarding `COc1ccc(/C=C/C(=O)O)cc1`, the max response was -1.23% (inactive).

Take `CC(C)C1=CC2=CC[C@@H]3[C@](C)(CCC[C@@]3(C)C(=O)O)[C@H]2CC1`: the max response is -5.77% (inactive). The result for `O=C(O)CCCC/C=C(\c1ccccc1)c1cccnc1` reads 0.181% (inactive). In the case of `CC1CCC(NC(=O)N(CCCl)N=O)CC1` (stereo not given), the max response was 3.88% (inactive). For `C[C@@H]1C[C@H]2[C@@H]3CCC4=CC(=O)C=C[C@]4(C)[C@@]3(F)[C@@H](O)C[C@]2(C)[C@@]1(O)C(=O)COC(=O)c1cccc(S(=O)(=O)O)c1` the value was 12.5% (inactive); for `OCCCNc1ccccc1`, -7.9% (inactive). The result for `CC12CCC(C1)C(C)(C)C2=O` (stereo not given) reads -0.872% (inactive). Consider `NC[C@H]1O[C@H](O[C@H]2[C@H](O)[C@@H](O[C@H]3O[C@H](CO)[C@@H](O)[C@H](N)[C@H]3O)[C@H](N)C[C@@H]2N)[C@H](N)C[C@@H]1O`, for which the max response is -3.45% (inactive). For `Nc1ncnc2c1ncn2[C@H]1CC[C@@H](CO)O1` the value was -3.96% (inactive). For `COc1cc2c(cc1OC)[C@@H](Cc1cc(OC)c(OC)c(OC)c1)[N+](C)(CCCOC(=O)CC/C=C/CCC(=O)OCCC[N+]1(C)CCc3cc(OC)c(OC)cc3[C@H]1Cc1cc(OC)c(OC)c(OC)c1)CC2` (stereo not given in full) the value was 7.25% (inactive) and 6.59% (inactive).

Regarding `CO[C@@H]1[C@H](OC(=O)/C=C/C=C/C=C/C=C/C(=O)O)CC[C@]2(CO2)[C@H]1[C@@]1(C)O[C@@H]1CC=C(C)C`, the max response is -5.74% (inactive). The result for `C=C1CC[C@H](O)C/C1=C\C=C1/CCC[C@]2(C)[C@@H]([C@H](C)CCCC(C)C)CC[C@@H]12` reads 7.84% (inactive); that for `Oc1cc(O)cc(O)c1`, 16.3% (inactive); that for `C[C@H](O)CN(C)C`, -4.88% (inactive).

Turning to `C=CCN1CCCC1CNC(=O)c1cc(S(N)(=O)=O)cc(OC)c1OC` (stereo not given), the max response is -2.17% (inactive). In the case of `CC1CCCC(C)N1NC(=O)c1ccc(Cl)c(S(N)(=O)=O)c1` (stereo not given), the max response was 7.73% (inactive). The result for `S=C=Nc1ccc(N=C=S)cc1` reads -17.1% (inactive); that for `NC(=O)CC[C@@H]1NC(=O)[C@H](Cc2ccccc2)NC(=O)[C@H](Cc2ccc(O)cc2)NC(=O)[C@@H](N)CSSC[C@@H](C(=O)N2CCC[C@H]2C(=O)N[C@@H](CCCN=C(N)N)C(=O)NCC(N)=O)NC(=O)[C@H](CC(N)=O)NC1=O`, -1.4% (inactive) and -14.5% (inactive); that for `CC1(C)S[C@@H]2[C@H](NC(=O)C3(N)CCCCC3)C(=O)N2[C@H]1C(=O)O`, 7.96% (inactive). For the compound `Cc1cccc(C)c1Nc1ncccc1C(=O)O`, the max response is 11.3% (inactive). The result for `CC(O)[C@@H]1NC(=O)[C@H](Cc2ccccc2)NC(=O)[C@H](C(C)O)NC(=O)[C@H](CCCCN)NC(=O)[C@H](Cc2c[nH]c3ccccc23)NC(=O)[C@H](Cc2ccccc2)NC(=O)[C@H](Cc2ccccc2)NC(=O)[C@H](CC(N)=O)NC(=O)[C@H](CCCCN)NC(=O)[C@@H](NC(=O)CNC(=O)[C@H](C)N)CSSC[C@@H](C(=O)O)NC(=O)[C@H](CO)NC1=O` (stereo not given in full) reads 1.43% (inactive).
